Measurements: ChEMBL document CHEMBL1157539, “Thousands of chemical starting points for antimalarial lead identification” (Nature, 2010)

These molecules were tested on Plasmodium falciparum (assay: GSK_TCMDC: Inhibition of Plasmodium falciparum 3D7 in whole red blood cells, using parasite LDH activity as an index of growth. Test compounds present at 2uM).
Assay type: functional

Row | SMILES | Inhibition [%]
1 | CN(C)CCNC(=O)c1ccc2c(c1)n(C1CCN(S(=O)(=O)c3ccc(-c4ccccc4)cc3)CC1)c(=O)n2CC1CCCCC1 | 100
2 | Cc1cccc2nc(-c3ccc(-c4cccc(CN5CCN(c6ccncc6)CC5)c4)cc3)[nH]c12.O=C(O)C(F)(F)F | 100
3 | Cc1ccc(F)c(C(=O)Nc2cccc(-c3nn4ccccc4c3-c3ccnc(Nc4cccc(F)c4)n3)c2)c1F | 98
4 | COc1ccc(Cl)cc1NC(=O)Nc1ccc2c(c1)CCN(C1CCC1)CC2.Cl | 98
5 | COc1cc2ncnc(Nc3ccc(OCc4ccccc4)c(C(F)(F)F)c3)c2cc1OC.Cl | 100
6 | CC(Cc1ccc(NC(=O)c2ccc(CNCc3ccccc3)cc2)cc1)N(CCc1cccc(Cl)c1)C(=O)OC(C)(C)C (stereo unspecified) | 95
7 | O=C(Nc1cccc(-c2nn3ccccc3c2-c2ccnc(Nc3cccc(-c4cnco4)c3)n2)c1)C1CCCCC1 | 95
8 | O=C1C2C(c3ccc(Cl)c(Cl)c3)N3CC(OCc4ccccc4)CC3(C(=O)O)C2C(=O)N1c1ccc(Br)cc1 (stereo unspecified) | 100
9 | Cn1cncc1C(=O)Nc1cccc(-c2ccc(-c3nc4cc(F)ccc4[nH]3)s2)c1 | 99
10 | COc1ccc(C2CC(c3cccs3)=NN2C(=O)COc2cccc3c2CCCC3O)cc1OC (stereo unspecified) | 93
11 | COc1cccc2cc(C(=O)N[C@@H](CC(C)C)C(=O)N[C@H](/C=N/N3C(=O)CN(Cc4ccccc4)C3=O)CCc3ccccc3)oc12 | 85
12 | Cc1sc2nc(CSc3ccccc3)nc(N3CCN(CC(=O)N4CCCC4)CC3)c2c1C | 91
13 | CCOc1ccc(/C=C/C(=O)Nc2cccc3c2CCN(C)C3)cc1.Cl | 92
14 | CN1CCN(CC(=O)Nc2ccc(-c3cccc(-c4nc5cc(F)ccc5[nH]4)c3)cc2)CC1 | 100
15 | CCN(CC)CCCNc1nccc(N(C)c2ccc(NC(=O)Nc3cc(C(F)(F)F)ccc3F)cc2)n1.O=C(O)C(F)(F)F | 94
16 | C=Cc1cc(NC(=O)N2CCc3cc(OC)c(C(F)(F)F)cc32)cc(-c2cccnc2)c1 | 92
17 | CC(Cc1ccc(C(=O)OCCOC(=O)c2ccc(CC(C)NCC(O)c3cccc(C(F)(F)F)c3)cc2)cc1)NCC(O)c1cccc(C(F)(F)F)c1 (stereo unspecified) | 98
18 | Cn1cnc(CCNC(=O)c2cccc(-c3csc(-c4nc5ccccc5[nH]4)c3)c2)c1 | 100
19 | O=C(Nc1cccc(CN2CCCN(Cc3ccc(O)cc3)CC2)c1)c1ccc2ccccc2c1.O=C(O)C(F)(F)F | 100
20 | CCCc1cc(Cc2cnc(N)nc2N)ccc1OCCCCCC(=O)OCC | 97
21 | COc1cc(NC(=O)N2CCOC(CCN3CCC4(CCc5ccccc54)CC3)(c3ccc(Cl)c(Cl)c3)C2)cc(OC)c1OC (stereo unspecified) | 94
22 | CN(C)c1ccc(C2c3[nH]cnc3CCN2C(=O)Nc2cccc([N+](=O)[O-])c2)cc1 (stereo unspecified) | 98
23 | O=C(O)C(F)(F)F.OC1CCCN(Cc2ccc(-c3cccc(-c4nc5cc(F)ccc5[nH]4)c3)cc2)C1 (stereo unspecified) | 99
24 | CCC(=O)c1cc(C(=O)NCCc2cccc(OC)c2)ccc1OC | 83
25 | CN1CCCN(Cc2ccc(-c3ccc(NC(=O)c4cccc(C#N)c4)cc3)cc2)CC1.O=C(O)C(F)(F)F | 97
26 | O=C(N[C@@H](CC1CCCCC1)C(=O)NCCN1CCCC1)c1ccc(O)c(-c2cccc(C(F)(F)F)c2)c1 | 99

Each molecule was assayed on Plasmodium falciparum (assay: GSK_TCMDC: Inhibition of Plasmodium falciparum Dd2 in whole red blood cells, using parasite LDH activity as an index of growth. Test compounds present at 2uM).
Assay type: functional

Row | SMILES | Inhibition [%]
27 | COc1ccc2c(c1C1CCN(CCCCNC(=O)c3ccc(-c4ccc(Cl)cn4)cc3)CC1)CCCC2 | 49
28 | O=C(Nc1ccc(-c2csc(-c3nc4ccccc4[nH]3)c2)cc1)Nc1ccc(F)c(F)c1F | 64
29 | C=CCC(CC=C)N1C(=O)C(c2ccccc2)(c2ccccc2)N=C1N.O=CO | 97
30 | Nc1nc(N)c2c(ccc3c2ccn3C2C=CCCC2)n1 (stereo unspecified) | 65
31 | Clc1ccc(-c2cc(-c3csc(Nc4ccncc4)n3)on2)cc1 | 99
32 | COc1ccc2ncc(F)c(CCN3CC(O)C(CNCc4ccc(F)cc4)C3)c2n1.Cl (stereo unspecified) | 21
33 | NCc1cccc(-c2ccc3ccnc(N)c3c2)c1 | 96
34 | NC1CCCN(Cc2cccc(-c3cccc(-c4nc5ccccc5[nH]4)c3)c2)C1.O=C(O)C(F)(F)F (stereo unspecified) | 61
35 | Fc1ccc2[nH]c(-c3ccc(-c4ccc(CN5CCCCC5)cc4)s3)nc2c1.O=C(O)C(F)(F)F | 100
36 | CC(C)C[C@H](Nc1ccc(C#N)c2ccccc12)C(=O)NC(C)(C)C12CC3CC(CC(C3)C1)C2.O=C(O)C(F)(F)F | 30
37 | Cc1nc(NC(=N)N)nc2ccc(C(C)(C)C)cc12.Cl | 91
38 | Oc1cc(Nc2ccnc3cc(-c4ccc(CN5CCCCC5)o4)c(Cl)cc23)c(Cl)cc1F | 64
39 | COc1ccc2nccc([C@@H](O)CN3CCC(NCCNc4ccccn4)CC3)c2c1.O=C(O)C(=O)O | 14
40 | Cc1cccc2nc(-c3cccc(-c4ccc(CNCc5ccc(S(C)(=O)=O)cc5)cc4)c3)[nH]c12.O=C(O)C(F)(F)F | 98
41 | CN(C)CCNC(=O)c1ccc2c(c1)n(C1CCN(S(=O)(=O)c3ccc(-c4ccccc4)cc3)CC1)c(=O)n2CC1CCCCC1 | 66
42 | Cc1cccc2nc(-c3ccc(-c4cccc(CN5CCN(c6ccncc6)CC5)c4)cc3)[nH]c12.O=C(O)C(F)(F)F | 99
43 | Cc1ccc(F)c(C(=O)Nc2cccc(-c3nn4ccccc4c3-c3ccnc(Nc4cccc(F)c4)n3)c2)c1F | 60
44 | COc1ccc(Cl)cc1NC(=O)Nc1ccc2c(c1)CCN(C1CCC1)CC2.Cl | 19
45 | COc1cc2ncnc(Nc3ccc(OCc4ccccc4)c(C(F)(F)F)c3)c2cc1OC.Cl | 78
46 | CC(Cc1ccc(NC(=O)c2ccc(CNCc3ccccc3)cc2)cc1)N(CCc1cccc(Cl)c1)C(=O)OC(C)(C)C (stereo unspecified) | 2

Row | SMILES | Inhibition [%]
47 | O=C(Nc1cccc(-c2nn3ccccc3c2-c2ccnc(Nc3cccc(-c4cnco4)c3)n2)c1)C1CCCCC1 | 99
48 | O=C1C2C(c3ccc(Cl)c(Cl)c3)N3CC(OCc4ccccc4)CC3(C(=O)O)C2C(=O)N1c1ccc(Br)cc1 (stereo unspecified) | 86
49 | Cn1cncc1C(=O)Nc1cccc(-c2ccc(-c3nc4cc(F)ccc4[nH]3)s2)c1 | 27
50 | COc1ccc(C2CC(c3cccs3)=NN2C(=O)COc2cccc3c2CCCC3O)cc1OC (stereo unspecified) | 62
51 | COc1cccc2cc(C(=O)N[C@@H](CC(C)C)C(=O)N[C@H](/C=N/N3C(=O)CN(Cc4ccccc4)C3=O)CCc3ccccc3)oc12 | 52
52 | Cc1sc2nc(CSc3ccccc3)nc(N3CCN(CC(=O)N4CCCC4)CC3)c2c1C | 69
53 | CCOc1ccc(/C=C/C(=O)Nc2cccc3c2CCN(C)C3)cc1.Cl | 3
54 | CN1CCN(CC(=O)Nc2ccc(-c3cccc(-c4nc5cc(F)ccc5[nH]4)c3)cc2)CC1 | 100
55 | CCN(CC)CCCNc1nccc(N(C)c2ccc(NC(=O)Nc3cc(C(F)(F)F)ccc3F)cc2)n1.O=C(O)C(F)(F)F | 19
56 | C=Cc1cc(NC(=O)N2CCc3cc(OC)c(C(F)(F)F)cc32)cc(-c2cccnc2)c1 | 20
57 | CC(Cc1ccc(C(=O)OCCOC(=O)c2ccc(CC(C)NCC(O)c3cccc(C(F)(F)F)c3)cc2)cc1)NCC(O)c1cccc(C(F)(F)F)c1 (stereo unspecified) | 86
58 | Cn1cnc(CCNC(=O)c2cccc(-c3csc(-c4nc5ccccc5[nH]4)c3)c2)c1 | 26
59 | O=C(Nc1cccc(CN2CCCN(Cc3ccc(O)cc3)CC2)c1)c1ccc2ccccc2c1.O=C(O)C(F)(F)F | 78
60 | CCCc1cc(Cc2cnc(N)nc2N)ccc1OCCCCCC(=O)OCC | 1
61 | COc1cc(NC(=O)N2CCOC(CCN3CCC4(CCc5ccccc54)CC3)(c3ccc(Cl)c(Cl)c3)C2)cc(OC)c1OC (stereo unspecified) | 67
62 | CN(C)c1ccc(C2c3[nH]cnc3CCN2C(=O)Nc2cccc([N+](=O)[O-])c2)cc1 (stereo unspecified) | 15
63 | O=C(O)C(F)(F)F.OC1CCCN(Cc2ccc(-c3cccc(-c4nc5cc(F)ccc5[nH]4)c3)cc2)C1 (stereo unspecified) | 49
64 | CCC(=O)c1cc(C(=O)NCCc2cccc(OC)c2)ccc1OC | 12
65 | CN1CCCN(Cc2ccc(-c3ccc(NC(=O)c4cccc(C#N)c4)cc3)cc2)CC1.O=C(O)C(F)(F)F | 67
66 | O=C(N[C@@H](CC1CCCCC1)C(=O)NCCN1CCCC1)c1ccc(O)c(-c2cccc(C(F)(F)F)c2)c1 | 55
